Consider 153 variants from a collection of fitness landscapes (doi:10.1016/j.celrep.2020.107928).

Sequences and labels used below:
B1: Caulobacter ParB omega fusion; a variant is named by its letters at X, in order, B8GW30 (parent)
chain: MESVVVGEPGMSEGRRGLGRGLSALLGEVDAAPAQAPGEQLGGSREAPIEILQRNPDQPRRTFREEDLEDLSNSIREKGVLQPILVRPSPDTAGEYQIVAGERAWRAAQRAGLKTVPIMVRELDDLAVLEIGIIENVQRADLNVLEEALSYKVLMEKFERTQENIAQTIGKSXSHVANXMRLLXLPDEVQSYLVSGELTAXHARAIAAAADPVALAKQIIEGGLSVRETEALARKAPNLSAGKSKGGRPPRVKDTDTQALESDLSSVLGLDVSIDHRGSTGTLTITYATLEQLDDLCNRLTRGI

The full ranking holds about 81,000 sequences; the median of “one-hybrid fitness for binding NBS DNA” is about -0.1, and the highest 2% start at about 0.36. The full list was thinned out, with the highest values kept by preference.

Variants of B1 are the subject of this assay. The experiment in a line: one-hybrid fitness for binding NBS DNA (the Noc-binding site; scaled: cognate 1, non-cognate 0); higher = stronger binding. Conditions: with NBS DNA site. The gist of the method:
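Bacterial one-hybrid selection in E. coli USO rpoZ- hisB- pyrF- with a HIS3 reporter carrying the site 19 bp from the promoter, screening Caulobacter ParB libraries with four specificity codons randomised (NNS). Cells grew 48 hours at 37°C on M9-minus-histidine plus 0.1 mM IPTG and 5 mM 3-AT. Plasmids before and after selection were Illumina-sequenced, three replicate libraries pooled, and variants under 10 reads dropped. Fitness is the log change in variant-to-wild-type read ratio, rescaled to cognate 1, non-cognate 0.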
On to TSRY, for which the “one-hybrid fitness for binding NBS DNA” value is at most 0.2. RQHL: the “one-hybrid fitness for binding NBS DNA” value is at most 0.2. Next, HCVL: at most 0.2. For SCSP, the “one-hybrid fitness for binding NBS DNA” value is at most 0.2. SVIR: the “one-hybrid fitness for binding NBS DNA” value is at most 0.2.

As for DSRA, the “one-hybrid fitness for binding NBS DNA” value is at most 0.2. Regarding DIFG, the “one-hybrid fitness for binding NBS DNA” value is at most 0.2. Consider WLHF, for which the “one-hybrid fitness for binding NBS DNA” value is at most 0.2.

For EQLL, the “one-hybrid fitness for binding NBS DNA” value is at most 0.2.

Take LLDV: the “one-hybrid fitness for binding NBS DNA” value was at most 0.2. As to GYFR, the “one-hybrid fitness for binding NBS DNA” value was at most 0.2. On to QKNN, for which the “one-hybrid fitness for binding NBS DNA” value worked out at 0.203. Next, QKND: at most 0.2; QKDT: 0.401; QKNT: 0.639. As for GYDR, the figure is at most 0.2; as for FATT, at most 0.2. On to GEDG, for which the “one-hybrid fitness for binding NBS DNA” value is at most 0.2. Consider RIGQ, for which the “one-hybrid fitness for binding NBS DNA” value is at most 0.2.

In the case of RAGG, the “one-hybrid fitness for binding NBS DNA” value is at most 0.2. Regarding RAGT, the “one-hybrid fitness for binding NBS DNA” value turned out to be 0.443. Consider RNGT, for which the “one-hybrid fitness for binding NBS DNA” value is at most 0.2. Consider RPGT, for which the “one-hybrid fitness for binding NBS DNA” value is at most 0.2.

For the variant RSGT, the “one-hybrid fitness for binding NBS DNA” value came to 0.425. As for RFGT, the figure is at most 0.2; as for RCGT, 0.462; as for RHGT, 0.344. Consider RIGT, for which the “one-hybrid fitness for binding NBS DNA” value came out at 0.403.

For RAGF, the “one-hybrid fitness for binding NBS DNA” value is at most 0.2. Regarding CETT, the “one-hybrid fitness for binding NBS DNA” value is at most 0.2. As to LWGM, the “one-hybrid fitness for binding NBS DNA” value was at most 0.2. HAAD: the “one-hybrid fitness for binding NBS DNA” value was at most 0.2.

As to HAFN, the “one-hybrid fitness for binding NBS DNA” value is at most 0.2.

As for VLQG, the “one-hybrid fitness for binding NBS DNA” value is at most 0.2. Turning to QGVT, the “one-hybrid fitness for binding NBS DNA” value was at most 0.2. As to QKVG, the “one-hybrid fitness for binding NBS DNA” value is at most 0.2.

Consider DKKT, for which the “one-hybrid fitness for binding NBS DNA” value is at most 0.2. As for QKVT, the figure is 0.44; as for QKKT, 0.774. As for QCVT, the “one-hybrid fitness for binding NBS DNA” value is 0.428. QPVT: the “one-hybrid fitness for binding NBS DNA” value was 0.269. For the variant CKVS, the “one-hybrid fitness for binding NBS DNA” value was at most 0.2.

Consider ENAK, for which the “one-hybrid fitness for binding NBS DNA” value was at most 0.2. As for LWKN, the figure is at most 0.2.

VVCT: the “one-hybrid fitness for binding NBS DNA” value is at most 0.2. Turning to GSCC, the “one-hybrid fitness for binding NBS DNA” value is at most 0.2. As to HRFR, the “one-hybrid fitness for binding NBS DNA” value was at most 0.2. For RRNS, the “one-hybrid fitness for binding NBS DNA” value stood at 0.678.

As to RRDD, the “one-hybrid fitness for binding NBS DNA” value is at most 0.2.

In the case of RRNF, the “one-hybrid fitness for binding NBS DNA” value was found to be 0.281. Consider RRDS, for which the “one-hybrid fitness for binding NBS DNA” value stood at 0.58. With RRNC, the “one-hybrid fitness for binding NBS DNA” value is 0.343.

In the case of RRDP, the “one-hybrid fitness for binding NBS DNA” value is at most 0.2. As to ADSL, the “one-hybrid fitness for binding NBS DNA” value is at most 0.2. Consider MLMV, for which the “one-hybrid fitness for binding NBS DNA” value is at most 0.2.

Turning to CATV, the “one-hybrid fitness for binding NBS DNA” value was at most 0.2. As to SVNP, the “one-hybrid fitness for binding NBS DNA” value is at most 0.2.

As to VMPY, the “one-hybrid fitness for binding NBS DNA” value was at most 0.2. Take MHHD: the “one-hybrid fitness for binding NBS DNA” value is at most 0.2. In the case of QCLH, the “one-hybrid fitness for binding NBS DNA” value was at most 0.2. As for QRLP, the figure is at most 0.2; as for QRLN, 0.308; as for QRLS, 0.603. Turning to QRLD, the “one-hybrid fitness for binding NBS DNA” value is at most 0.2. Consider QRLH, for which the “one-hybrid fitness for binding NBS DNA” value worked out at 0.453. In the case of LGRE, the “one-hybrid fitness for binding NBS DNA” value was at most 0.2. Consider ACPI, for which the “one-hybrid fitness for binding NBS DNA” value is at most 0.2. For the variant REGM, the “one-hybrid fitness for binding NBS DNA” value was at most 0.2. With TASA, the “one-hybrid fitness for binding NBS DNA” value was at most 0.2. RQSD: the “one-hybrid fitness for binding NBS DNA” value was at most 0.2. Take RQPR: the “one-hybrid fitness for binding NBS DNA” value was at most 0.2.

In the case of RQDR, the “one-hybrid fitness for binding NBS DNA” value is at most 0.2. Turning to RQQD, the “one-hybrid fitness for binding NBS DNA” value is at most 0.2.

Take RQQP: the “one-hybrid fitness for binding NBS DNA” value is at most 0.2. Turning to RQSH, the “one-hybrid fitness for binding NBS DNA” value is at most 0.2.

RQWR: the “one-hybrid fitness for binding NBS DNA” value was 0.244. As for RQNR, the figure is 0.559. As for RQSR, the “one-hybrid fitness for binding NBS DNA” value was determined as 0.474. As for RQRR, the figure is 0.717; as for RQND, at most 0.2.

With RQQS, the “one-hybrid fitness for binding NBS DNA” value amounted to 0.429. Next, ARKV: at most 0.2; NQVL: at most 0.2. Consider FWRE, for which the “one-hybrid fitness for binding NBS DNA” value is at most 0.2.

As for DFAH, the “one-hybrid fitness for binding NBS DNA” value is at most 0.2.

Regarding PFPI, the “one-hybrid fitness for binding NBS DNA” value is at most 0.2. Turning to KFHC, the “one-hybrid fitness for binding NBS DNA” value was at most 0.2. Take LPAH: the “one-hybrid fitness for binding NBS DNA” value is at most 0.2.

For the variant KTKA, the “one-hybrid fitness for binding NBS DNA” value is at most 0.2. For the variant EELL, the “one-hybrid fitness for binding NBS DNA” value was at most 0.2. On to PSMT, for which the “one-hybrid fitness for binding NBS DNA” value is at most 0.2. RQLR: the “one-hybrid fitness for binding NBS DNA” value turned out to be 0.359. On to RQIR, for which the “one-hybrid fitness for binding NBS DNA” value is at most 0.2.

In the case of RQHR, the “one-hybrid fitness for binding NBS DNA” value came out at 0.476. With RQQG, the “one-hybrid fitness for binding NBS DNA” value is at most 0.2. Next, RQGN: at most 0.2; RQHH: at most 0.2.

Regarding RQQT, the “one-hybrid fitness for binding NBS DNA” value is 0.441. As for RQGP, the figure is at most 0.2; as for RQQK, at most 0.2; as for RQHD, at most 0.2. Next, RQGS: 0.408. RQYR: the “one-hybrid fitness for binding NBS DNA” value stood at 0.368. CNHR: the “one-hybrid fitness for binding NBS DNA” value was at most 0.2. Consider SRDF, for which the “one-hybrid fitness for binding NBS DNA” value is at most 0.2. On to GICT, for which the “one-hybrid fitness for binding NBS DNA” value was at most 0.2. For the variant HHHV, the “one-hybrid fitness for binding NBS DNA” value was at most 0.2. As for ISLV, the figure is at most 0.2; as for PQPQ, at most 0.2; as for SHQT, at most 0.2. Consider RQGH, for which the “one-hybrid fitness for binding NBS DNA” value is at most 0.2. As for RQVR, the figure is 0.258.

With RQAP, the “one-hybrid fitness for binding NBS DNA” value is at most 0.2. As to RQKR, the “one-hybrid fitness for binding NBS DNA” value amounted to 0.752.

As for RQGD, the “one-hybrid fitness for binding NBS DNA” value is at most 0.2.

In the case of RQQH, the “one-hybrid fitness for binding NBS DNA” value is at most 0.2.

As to RQQN, the “one-hybrid fitness for binding NBS DNA” value is at most 0.2. Next, RQAR: 0.427; RQGR: 0.447; RQFR: 0.262.

As for RQKG, the “one-hybrid fitness for binding NBS DNA” value was at most 0.2. Take RQQR: the “one-hybrid fitness for binding NBS DNA” value came out at 0.475.

With IAMG, the “one-hybrid fitness for binding NBS DNA” value is at most 0.2. HHPA: the “one-hybrid fitness for binding NBS DNA” value was at most 0.2. In the case of HPHL, the “one-hybrid fitness for binding NBS DNA” value is at most 0.2.

For TLMC, the “one-hybrid fitness for binding NBS DNA” value was at most 0.2. As for PVFR, the “one-hybrid fitness for binding NBS DNA” value was at most 0.2.

As for FHGR, the “one-hybrid fitness for binding NBS DNA” value was at most 0.2. For QHHG, the “one-hybrid fitness for binding NBS DNA” value was at most 0.2.

With RYFG, the “one-hybrid fitness for binding NBS DNA” value is at most 0.2.

Take RQRN: the “one-hybrid fitness for binding NBS DNA” value is 0.221. On to RQHN, for which the “one-hybrid fitness for binding NBS DNA” value is at most 0.2. Take RQCS: the “one-hybrid fitness for binding NBS DNA” value stood at 0.278. Consider RQCN, for which the “one-hybrid fitness for binding NBS DNA” value is at most 0.2. Consider RQHS, for which the “one-hybrid fitness for binding NBS DNA” value came out at 0.468.

On to RQYS, for which the “one-hybrid fitness for binding NBS DNA” value turned out to be 0.322.

RQRS: the “one-hybrid fitness for binding NBS DNA” value turned out to be 0.6. For the variant RQHP, the “one-hybrid fitness for binding NBS DNA” value was at most 0.2.

For RQCR, the “one-hybrid fitness for binding NBS DNA” value was 0.394. As to TYVN, the “one-hybrid fitness for binding NBS DNA” value is at most 0.2. IGSF: the “one-hybrid fitness for binding NBS DNA” value is at most 0.2.

With FTRC, the “one-hybrid fitness for binding NBS DNA” value is at most 0.2. For PRTW, the “one-hybrid fitness for binding NBS DNA” value was at most 0.2. Take QTHY: the “one-hybrid fitness for binding NBS DNA” value came to 0.384. For the variant QSHY, the “one-hybrid fitness for binding NBS DNA” value is 0.201. As to QTHH, the “one-hybrid fitness for binding NBS DNA” value was determined as 0.44.

On to QTHF, for which the “one-hybrid fitness for binding NBS DNA” value is at most 0.2. Regarding QTHD, the “one-hybrid fitness for binding NBS DNA” value was at most 0.2. QTHS: the “one-hybrid fitness for binding NBS DNA” value came to 0.585. Regarding QTHN, the “one-hybrid fitness for binding NBS DNA” value is 0.297. Next, QTHP: at most 0.2; YMSF: at most 0.2; HSWC: at most 0.2.
